Data published in PubChem BioAssay (NCI).
About 83,000 compounds went through this panel and 20% of them were active in at least one assay; those are over-represented in the sample as a whole.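 Activity criterion: percent growth below 10, measured after cells in 96-well plates were exposed to a single compound concentration for 48 hours.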 Unmarked numbers belong to inactive results. The source made the active and inactive calls.

Experiments:
Test in all cases: NCI-60 one-dose screen, 48 h (100 = growth as untreated, 0 = no growth, -100 = all killed)
Details in all cases: 10 µM
[1] = tested on: SK-MEL-2 melanoma
[2] = tested on: EKVX NSCLC
[3] = tested on: UO-31 renal
[4] = tested on: TK-10 renal
[5] = tested on: ACHN renal
[6] = tested on: CAKI-1 renal
[7] = tested on: A498 renal
[8] = tested on: CCRF-CEM leukemia
[9] = tested on: MOLT-4 leukemia
[10] = tested on: SR leukemia
[11] = tested on: RPMI-8226 leukemia
[12] = tested on: OVCAR-8 ovarian
[13] = tested on: OVCAR-4 ovarian
[14] = tested on: SK-OV-3 ovarian
[15] = tested on: IGROV1 ovarian
[16] = tested on: OVCAR-3 ovarian
[17] = tested on: NCI/ADR-RES ovarian
[18] = tested on: HS 578T breast
[19] = tested on: OVCAR-5 ovarian
[20] = tested on: SN12C renal

SMILES	growth [1]	growth [2]	growth [3]	growth [4]	growth [5]	growth [6]	growth [7]	growth [8]	growth [9]	growth [10]	growth [11]	growth [12]	growth [13]	growth [14]	growth [15]	growth [16]	growth [17]	growth [18]	growth [19]	growth [20]
Nc1cc(O)cc(O)c1	98.7%	97.1%	97.8%	87.4%	105%	96.2%	116%	114%	104%	91.7%	109%	104%	94.1%	99.3%	100%	108%	99.7%			
C[C@@H]1C(=O)N(C[C@H](Cc2ccccc2)NC(=O)OCc2ccccc2)[C@]1(Cc1ccccc1)C(=O)OCc1ccccc1	42.9%	34%	16.4%	29.1%	32.2%	32.2%	37.7%	52.6%	-0.259% (active)	35.2%	30.1%	40.7%	22.1%	54.8%	69.5%	61.3%	27%	78.8%		
CN(C)c1ccc2c(c1)OC(N)=C(C#N)C2c1ccc2c(c1)CCO2 (stereo not drawn)	32.1%	35.9%	38.2%	79.1%	37.4%	37%	-9.63% (active)	28.7%	34.5%	38.2%	32.9%	24.1%	48.3%	32.2%		-3.4% (active)	3% (active)	23.1%	57.2%	
O=C(N/N=C\c1cc(Cl)ccc1O)c1ccncc1	96.9%	83.2%	41.6%	66.3%	27.7%	49.2%	104%	11.3%	15.9%		52.7%	44.5%	31.4%	59.4%	33%	19.1%	26.8%	125%	83.9%	
CCCCN(CCCC)c1ccc(C(=NC(C)CCCN(CC)CC)c2ccc(N(C)C)cc2)cc1 (stereo not drawn)	-78.9% (active)	-30.4% (active)	-87.8% (active)	-8.82% (active)	-41.3% (active)	-5.33% (active)		7.26% (active)	-6.33% (active)	-26.2% (active)	-43.6% (active)	-49% (active)	-13.5% (active)	-70.9% (active)		-47.7% (active)	-51% (active)	-49.8% (active)	-6.48% (active)	
NC(=O)c1ccc(Br)o1	100%	104%	93.2%	90.8%	103%	102%	108%	119%	109%		112%	108%	107%	104%	107%	107%	96.8%	109%	105%	
O=C(O)CCCN1C(=O)NC2(C1=O)c1ccccc1-c1ccccc12	83.2%	98.3%	88.4%	90.1%	104%	98.4%	101%	96.5%	101%		99.9%	97.3%	106%	103%	101%	109%	96.8%		101%	
O=C1CC[C@@H](C(=O)N[C@H]2CSSC[C@@H](C(=O)NCCc3ccccc3)NC(=O)[C@H](Cc3ccccc3)NC(=O)[C@@H]3CCCN3C(=O)[C@@H]3CCCN3C2=O)N1	94.2%	101%	99.1%	86.9%	104%	97.3%	91.2%	69.4%	85.8%	94.5%	108%	104%	105%	97.5%		104%	99.8%	101%	90.4%	
O=C1/C(=C/c2ccc(O)cc2O)N=C2SCCCN12	109%	96.3%	97.6%	88.4%	97.6%	97.4%	90.1%	111%	93.8%	89.8%	103%	97.5%	97.1%	102%	101%	98.6%	98.7%	105%		
CCCCCC(CCC)COC(=O)c1ccc(OC)cc1 (stereo not drawn)	96%	100%	85.8%	95.6%	106%	92.3%	109%	75.3%	100%		91.8%	96.5%	109%	101%		111%	103%	106%	102%	
CCN(CC)CCOC(=O)c1ccc(NC(=O)Nc2cccc(Cl)c2)cc1	94.7%	99.2%	92.5%	96.1%	108%	96.8%		-4.69% (active)	84.9%		103%	97.6%	107%	102%	105%	97.6%	97.5%	100%	105%	
CN(C)Cc1cccs1	103%	103%	82.9%	101%	96.7%	98.3%		80%	96.3%	114%	102%	97%	109%	87.8%		101%	101%	102%	98.5%	
Cc1ccc2oc(=O)cc(/C(=C3/C=CC=N3)c3ccc[nH]3)c2c1	2.71% (active)	16.5%	5.2% (active)	1.86% (active)	10%	3.96% (active)	-9.36% (active)	10.4%	-3.84% (active)		-16.9% (active)	-20.2% (active)	28%	-16% (active)	16.6%	-23.3% (active)	0.0095% (active)		21.1%	
CCn1nc(-c2ccccn2)c2cccnc2c1=S	88.2%	59.9%	77.3%	89.9%	89.4%	86.6%	99.2%	31.5%	57.5%	61.6%	55.2%	79.5%	26.5%	94.7%		15.4%	91.5%	96.6%	97%	
CCCCCCCCCCSC(=N)N (tested in a mixture with another compound)	81.2%	74.8%	64.4%	90.1%	81.1%	87.9%	80.1%	56.2%	43.9%	-26.7% (active)	38%	81.6%	90%	85.9%	68%	76.1%	82.5%	81.9%		
O=S(=O)(NC1c2ccccc2Oc2ccccc21)c1cc(Cl)ccc1Cl	103%	98.6%	79.3%	95.6%	82.7%	88.7%	94.3%	74.8%	96.7%		96.7%	93.5%	80.9%	98.1%	95.5%	98.7%	93.5%	102%	109%	
CCOC(=O)[C@@H](Cc1ccccc1)NC(=O)c1[nH]c2ccc(Cl)cc2c(=O)c1C	89%	97.4%	84.7%	91.3%	95.6%	86.6%	143%	74.4%	93.3%		83.1%	97.8%	102%	100%	96.2%	111%	106%	94.2%	106%	
CCCCn1c(=O)[nH]c2c(c1=O)C(c1ccc(Cl)cc1)c1c([nH]c(=O)n(CCCC)c1=O)N2	108%	99.9%	94.9%	91.3%	105%	95.6%		108%	104%	106%	104%	99.5%	102%	94.7%	102%	115%	98.6%	106%	99.5%	

SMILES	growth [1]	growth [2]	growth [3]	growth [4]	growth [5]	growth [6]	growth [7]	growth [8]	growth [9]	growth [10]	growth [11]	growth [12]	growth [13]	growth [14]	growth [15]	growth [16]	growth [17]	growth [18]	growth [19]	growth [20]
CN(C)c1ccc2c(c1)OC(N)=C(C#N)C2c1ccc2c(c1)CCCN2C (stereo not drawn)	30.7%	34.5%	51.4%	70.3%	52.8%	40%	-8.42% (active)	24.5%	35.8%	29.5%	34.5%	30.9%	56.3%	24.4%		3.67% (active)	0.712% (active)	20.1%	78.2%	
O=C(NCCc1nccs1)c1cnc2c(S)cccc2c1	22.6%	16.3%	12.9%	38.5%	29%	19%	-2.06% (active)	15.4%	15.1%	14.6%	26.2%	29.3%	27.1%	20.1%		5.69% (active)	5.32% (active)	21.5%	75.2%	
c1ccc(CC(NCCNC(Cc2ccccc2)c2ccccc2)c2ccccc2)cc1 (stereo not drawn)	69.8%	23%	27.3%	61.1%	20.6%	7.43% (active)		10.1%	-13.2% (active)	-33.7% (active)	-41.1% (active)	22.5%	35.6%	84%	36.4%	22.9%	38.8%	73.4%	55.2%	
CNC(=O)c1cc(Oc2ccc(NC(=O)Nc3ccc(Cl)c(C(C)(C)C)c3)c(F)c2)ccn1	44.2%	29.9%	41.6%	54.8%	31.5%	54.4%	53.4%	40.6%	36.6%	43.4%	34.2%	44.9%	33.1%	66.6%		40.5%	40.2%	64%	82.6%	
Cc1nc2ccc(-n3c(-c4ccc(Cl)cc4)nc4ccccc4c3=O)cc2n1Cc1ccccc1	96.5%	90.1%	59%	111%	91.9%	81.3%		80.2%	84.1%	86.7%	64.6%	93.4%	90.7%	87.3%		99.6%	94.9%	101%	118%	
CC(C)c1[nH]nc2c(NCc3ccc(-c4ccccn4)cc3)nc(SCCN(C)C)nc12	-65.6% (active)	-5.89% (active)	16.7%	6.52% (active)	7.84% (active)	18.9%	-66.3% (active)	1.67% (active)	-8.11% (active)		-14.4% (active)	13.9%	-1.82% (active)	8.24% (active)	16.2%	4.83% (active)	7.1% (active)		21.4%	
O=C(N/N=c1/ccoc2cccnc12)N1CCN(c2ncccn2)CC1	11.8%	17.4%	24.8%	27.4%	25.1%	26%	45.3%	30.5%	8.23% (active)		30.6%	25.3%	18.3%	15.4%	31.4%	30.6%	10.1%	51.4%	50%	
Cc1cc(C(C)(C)CC(C)(C)C)ccc1OCCOCC[N+](C)(C)Cc1ccccc1	-34.2% (active)	-0.736% (active)	65.4%	-11.6% (active)		89.1%		-8.84% (active)	-39.6% (active)	-62.5% (active)	-20% (active)	18.7%	2.92% (active)	11%	-76.8% (active)	12.9%	103%	-9.66% (active)		
COc1cc(C2C=C(c3ccc(Cl)cc3)N=C3SC(C)=CN32)cc(OC)c1OC (stereo not drawn)	102%		79.3%	71%	105%	88.7%	86.1%	89.2%	80.2%	9.45% (active)	47.5%	93.6%	77.4%	118%	96.6%	103%	97.6%	101%	85.2%	90.6%
NC1CCC(Nc2nc(NCc3ccc(-c4cccs4)nc3)c3ncn(C4CCCC4)c3n2)CC1 (stereo not drawn)	-76.8% (active)	-17% (active)	9.49% (active)	5.89% (active)		15.3%	-78.5% (active)	-2.89% (active)	-16.3% (active)	-33.2% (active)	-20.5% (active)	12.2%	5.74% (active)	4.04% (active)	8.26% (active)	2.56% (active)	38.1%	6.97% (active)	22.6%	
O=C(CSc1nnc(-c2ccc(Cl)cc2)o1)c1ccccc1	104%	102%	98.1%	97.5%		99.3%	106%	94.3%	104%	94%	96.4%	96.2%	112%	102%		102%	94.9%	101%	97.7%	
CS(=O)(=O)Nc1ccc([N+](=O)[O-])cc1Oc1ccccc1	125%	87.6%	81.5%	117%		78.7%	92%	85.5%	84.8%	87%	83.2%	92.1%	97%	97.3%	106%	95.4%	96.8%	98.2%		
Cc1ccc(C)c(S(=O)(=O)NC2c3ccccc3Oc3ccccc32)c1	101%	100%		90.7%	82.3%	88.7%	90.9%	73.7%	89.3%	63%	98.2%	90.6%	92.6%	102%	96%	95.9%	88.5%		103%	
COc1ccc(/C(CS(=O)(=O)c2ccccc2)=N\O)cc1	113%		104%	92.5%	109%	101%	102%	96.3%	98.4%	87%	101%	103%	99.4%	112%	109%	125%	115%	104%	104%	96.9%
O=C(O)CCCCSCCCCC(=O)O	93.2%	106%		92%	104%	100%	118%	95.8%	93.1%	87.6%	97.9%	106%	113%	98.7%	97.9%	109%	109%	104%	122%	
CCOc1cc(Br)c(C(C)NC(=O)c2cccc(OC)c2)cc1OCC (stereo not drawn)	80.9%		54.7%	77.8%	95.7%	81.6%	54%	53.7%	49.3%	3.32% (active)	36.3%	84.3%	64.5%	96%	73.8%	74.8%	94.4%	75.5%	88.7%	78.8%
CN(C)CCCN1c2ccccc2Sc2ccc(C(F)(F)F)cc21	-16.3% (active)	43.4%	18.7%	25%		22.4%	62.8%	16.5%	6.88% (active)	-42.3% (active)	22.5%	44.4%	44.4%	20.2%	17%	8.18% (active)	10.4%	27%		
